From PubChem BioAssay (NCATS)
Inconclusive results are not listed. Entries that show only a call come without a potency. The source made the active and inactive calls. Calls follow the shape of the dose curve; as a rule, active = well fitted inhibition curve with a large enough effect in the repeat runs; inconclusive = weak or mixed curves; inactive = flat fitted curve, though single readings scatter.

Molecular target: Cytochrome P450 2D6 (Homo sapiens) (UniProt P10635)
Assay: Cytochrome P450 family 2 subfamily D member 6 (CYP2D6) small molecule antagonists: luciferase biochemical (cell-free) qHTS assay (AID 1645840); also: nearly all actives have a fitted effect of over 55% in size
How it was run: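 P450-Glo CYP2D6 system: proluciferin substrate converted by enzyme to luciferin, read by luminescence proportional to activity. Enzyme-substrate mix with compound 10 min at room temperature, then NADPH regeneration 1 h before detection reagent.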
Potency is read from the fitted curve at half-maximal effect.

Cytochrome P450 2D6 (Homo sapiens), sequence (P10635 whole entry, looked up): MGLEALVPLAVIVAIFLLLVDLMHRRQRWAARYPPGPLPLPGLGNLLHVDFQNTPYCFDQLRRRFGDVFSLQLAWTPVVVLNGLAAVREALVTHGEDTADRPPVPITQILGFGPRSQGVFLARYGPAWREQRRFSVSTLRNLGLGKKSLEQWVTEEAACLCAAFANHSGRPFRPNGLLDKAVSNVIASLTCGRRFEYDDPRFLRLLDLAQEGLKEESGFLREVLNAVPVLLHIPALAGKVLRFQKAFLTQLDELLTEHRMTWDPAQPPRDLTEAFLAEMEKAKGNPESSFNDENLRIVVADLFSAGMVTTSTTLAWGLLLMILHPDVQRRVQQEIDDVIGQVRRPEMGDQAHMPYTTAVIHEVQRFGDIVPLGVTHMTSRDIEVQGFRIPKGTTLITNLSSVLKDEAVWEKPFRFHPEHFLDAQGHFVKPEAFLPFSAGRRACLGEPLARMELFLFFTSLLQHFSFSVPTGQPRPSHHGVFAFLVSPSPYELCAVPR

| SMILES | Potency |
| --- | --- |
| Nc1nc(CC(=O)Nc2ccc(CCNCC(O)c3ccccc3)cc2)cs1 (configuration not stated) | 0.477 µM (active) |
| COc1ccccc1-n1c(SCC(=O)Nc2nc3ccc(C)cc3s2)nc2c(c1=O)SCC2 | inactive |
